# Sampled rows, rich in hits. Any-hit rate of the full collection: about 4.3%.
# MLL AF4-AF9 inh – blocks AF4 peptide binding to human AF9 | P42568 | AlphaScreen, biotin-AF4 peptide binding to FLAG-AF9 | inhibition, % at 10 µM | hit rate 0.47% among 350,000 | AID 651704;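 active means every replicate reaching a set inhibition limit, whatever the replicate mean, cut at about 25% in these data; inconclusive means mean inhibition reaches that limit but some replicates miss it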;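 further: 0% = plate neutral control median and 100% = total signal loss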
# Wnt bcat act – activates Wnt/beta-catenin signaling in a reporter cell assay | AID 743398 | activation, % at 9.35 µM | activator, plate reader | hit rate 1.2% among 300,000; in the data active means activation above about 30%, passing the limit was not always enough; inconclusive means no clear call, values can overlap the other calls;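 further: 0% = neutral control wells and 100% = positive control wells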
# esBAF inh – SWI/SNF esBAF complex inhibition. reporter increase, % at 12.5 µM. hit rate 2% among 350,000. AID 602393. mouse ES cells, Bmi1-luciferase knock-in reporter, 24 h; 100% = twice the neutral-well signal; in the data active means activation above about 40%; inconclusive means no clear call, values can overlap the other calls;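 further: 0% = median of the plate's neutral control wells and 100% = double that signal; a rise in the Bmi1 reporter signal indicates esBAF inhibition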
# SMARCA2 act – increases SMARCA2 function in MMTV reporter cells; MG213 cells, MMTV-luciferase reporter, dexamethasone, overnight; activation, % at 9.1 µM; hit rate 1% among 370,000; AID 652017; in the data active means activation above about 7.8%;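 further: 0% = vehicle wells and 100% = reference activator wells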
# FGF22 binding – FGF22 (human) thermal shift binding. recombinant FGF22 thermal shift, SYPRO orange fluorescence; percent of sucrose octasulfate shift, DMSO zero. activity (Tm shift, normalised), % at 9.99 µM. hit rate 1.5% among 340,000. AID 651658;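 active means mean Tm shift, scaled 0 neutral to 100 positive control, at about 1.3% or above, every replicate too, limit read from the data; inconclusive means no clear call, values can overlap the other calls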
# Target sequence (Q9HCT0 whole entry, looked up): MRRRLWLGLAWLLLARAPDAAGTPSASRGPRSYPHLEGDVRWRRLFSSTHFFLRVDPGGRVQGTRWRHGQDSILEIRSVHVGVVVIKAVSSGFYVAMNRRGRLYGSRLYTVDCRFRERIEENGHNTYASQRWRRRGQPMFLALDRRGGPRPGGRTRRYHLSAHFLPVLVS
# MITF TRPM1 HTS – MITF TRPM1 promoter activation in melanoma cells. SK-MEL-5 TRPM1-promoter luciferase, 24 h; % of positive control, neutral wells = 0. activation, % at 12.5 µM. hit rate 0.75% among 300,000. AID 588334;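 active means mean activation of at least 80% with every replicate also reaching 80%; inconclusive means mean reaches 80% but some replicate falls short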;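 further: 0% = neutral control wells and 100% = parthenolide positive control wells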
# SMARCA2 act conf – SMARCA2 activation, confirmation screen. MG213 cells, MMTV-luciferase with dexamethasone, luminescence, overnight; MG213 cells expressing E1A, Rb sequestered; DMSO wells 0%, reference activator 100%. hit rate 30% among 3,500. AID 652260. shares compounds with SMARCA2 act. activation, % at 9.1 µM;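 active means activation above its plate's cutoff, the mean activation of tested wells plus 3 SD, cut at about 7.9% in these data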
# VP16 Luc act – counter-screen for SMARCA2 activators: GAL4-VP16 luciferase reporter activation. shares compounds with SMARCA2 act. AID 686939. hit rate 41% among 3,500. activation, % at 9.1 µM. HEK293 GAL4-VP16 pG5luc reporter, luciferase luminescence; scaled: DMSO wells 0%, SAHA wells 100%;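 active means activation above the solvent-only control well mean plus 3 SD, averaged across control plates, cut at about 5.2% in these data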
# * marks the source's active call; other numbers are inactive results; ? = inconclusive; . = no result shown.
SMILES,MLL AF4-AF9 inh,Wnt bcat act,esBAF inh,SMARCA2 act,FGF22 binding,MITF TRPM1 HTS,SMARCA2 act conf,VP16 Luc act
C[C@@H]1CN([C@@H](C)CO)C(=O)c2cc(C3=CCCC3)cnc2O[C@H]1CN(C)C(=O)c1cccnc1,-1.8,.,2.5,.,-0.1,.,.,.
Cc1csc(NC(=O)CN2C(=O)c3ccccc3C2=O)c1C(N)=O,0.2,0.5,.,9.1*,-0.2,.,4.8,0.9
C[C@@H]1CCCCO[C@@H](CN(C)C)[C@H](C)CN([C@@H](C)CO)C(=O)c2cc(NS(=O)(=O)c3ccc(Cl)cc3)ccc2O1,-5.6,.,1.3,.,-0.2,.,.,.
COc1ccc2c3c([nH]c2c1)[C@H](CO)N(C)CC31CN(S(=O)(=O)c2cccc(F)c2)C1,-4.7,.,.,.,.,.,.,.
CO[C@H]1CN(C)C(=O)c2cc(NC(=O)Nc3c(C)noc3C)ccc2OC[C@H](C)N(CC2CC2)C[C@H]1C,-0.9,.,-2.8,.,-0.1,.,.,.
CCOC(=O)CN1C(=O)S/C(=C\c2ccc(-c3cccc(C(=O)O)c3C)o2)C1=O,2.5,20.5,.,4.2,-0.3,.,.,.
COc1ccc(C)cc1NC(=O)c1ccccc1NS(=O)(=O)c1cccc2cccnc12,.,.,0.0,8.1*,.,-12.7,-3.4,-1.3
Cc1ccc2nc(SCC(=O)c3ccc(O)cc3O)[nH]c2c1,2.7,41.3*,62.2*,8.6*,0.0,53.8,6.1,10.4*
CCC(=O)Nc1cccc(NC(=S)NC(=O)c2cc3ccccc3o2)c1,-3.4,15.6,.,11.6*,0.2,61.0,-1.7,15.3*
COc1ccc2c3c(n(C)c2c1)[C@H](CO)N(C(=O)c1cccnc1)CC31CCN(S(=O)(=O)c2ccccc2)CC1,-2.3,.,.,.,-0.3,.,.,.
C[C@@H]1CCCCO[C@H](CN(C)C(=O)Nc2cccc3ccccc23)[C@@H](C)CN([C@@H](C)CO)C(=O)c2cc(NC(=O)c3ccccc3)ccc2O1,0.9,.,-0.4,.,-0.6,.,.,.
CCc1ccc(OC(=O)/C=C/c2ccco2)cc1,-4.4,-2.0,-3.6,6.1,0.0,.,.,.
Cc1ccccc1NC(=O)c1onc2c1CCCC2,.,-0.4,26.6,8.2*,.,75.2,6.9,8.1*
CC1CCC2(CCC(=O)N2CCCOC(=O)Nc2cccc(C(F)(F)F)c2)CC1 (stereo not drawn),.,.,.,-3.9,.,.,.,.
COC(=O)Cc1c(C)nc2nc(-c3ccc(OC)cc3)[nH]n2c1=O,.,-3.1,3.6,-0.5,.,9.8,.,.
CCC1(c2ccc(Cl)cc2)NC(=S)N(c2ccc(C)cc2)N1 (stereo not drawn),.,.,.,9.3*,.,39.0,1.0,3.1
COc1ccc(Cn2cc(C(=O)c3ccccc3)c(=O)c3cc(OC)ccc32)cc1,1.3,1.4,-7.4,8.9*,0.3,-1.1,-1.8,0.3
CCN(C1CCCCC1)S(=O)(=O)c1ccc(-n2cnnn2)c(C)c1,-2.2,-1.8,3.4,9.3*,-0.1,2.4,-3.9,2.2
COc1cccc(-c2cnc3c(c2)C(=O)N([C@@H](C)CO)C[C@@H](C)[C@H](CN(C)C(=O)Nc2ccccc2F)O3)c1,.,.,.,.,-0.2,.,.,.
C=CCN1CCc2c(cc(O)c(O)c2Cl)C(c2ccccc2)C1 (stereo not drawn),51.8*,-2.9,2.0,9.2*,-1.2,7.7,4.5,0.8
COc1ccc2nc(C)cc(Nc3ccc(N4CCN(C)CC4)cc3)c2c1,14.7,-1.7,-4.3,74.3*,-0.3,-96.4,133.4*,-1.2
COc1cc(-c2cnc3c(NC=O)cc(-c4ccc(N5CCN(C)CC5)cc4)cn23)cc(OC)c1OC,17.6,1.0,0.8,8.5*,-0.2,.,9.3*,13.6*
CCCN(C)C[C@@H]1Oc2ncc(C#Cc3ccc(OC)cc3)cc2C(=O)N([C@H](C)CO)C[C@@H]1C,6.5,.,-11.0,.,-0.2,.,.,.
CC(=O)Nc1cccc(NC(=O)CSc2ncc(C(=O)Nc3ccccc3)c(=O)n2C)c1,-0.9,0.1,7.9,12.1*,0.1,-66.2,28.4*,1.6
CN(C)c1ccc(/C=C(/C#N)C(=O)Nc2nc3c(s2)CCN(Cc2ccccc2)C3)cc1,-1.1,-6.0,28.0,8.9*,0.0,18.3,-5.0,6.9*
SMILES,MLL AF4-AF9 inh,Wnt bcat act,esBAF inh,SMARCA2 act,FGF22 binding,MITF TRPM1 HTS,SMARCA2 act conf,VP16 Luc act
CN(C)C(=O)N1CCN(c2nc(-c3ccccc3)cs2)CC1,1.4,10.9,36.9,11.2*,-0.2,.,4.4,5.9*
Cc1sc2nc(COC(=O)CNC(=O)c3ccccc3Cl)[nH]c(=O)c2c1C,.,.,.,-1.7,.,.,.,.
COc1ccc(-c2cc(-c3ccccc3O)[nH]n2)cc1OC,.,.,86.9*,13.4*,.,.,18.2*,13.8*
COc1ccc(C2=Nn3c(nnc3-c3ccccc3C(F)(F)F)SC2)cc1OC1CCOC1 (stereo not drawn),-7.9,5.5,3.5,8.4*,0.1,-1.6,16.1*,5.9*
CN(C)CCCn1c2c3ccccc3ccc2c2oc(=O)c3ccccc3c21,-16.0,-3.6,.,12.3*,0.0,-80.1,54.1*,2.7
CC1(C)CC(=O)CC2(C1)NCC(c1ccccc1)c1c2[nH]c2ccccc12 (stereo not drawn),7.2,-0.8,-0.6,8.7*,0.1,-9.9,-1.9,1.2
CCOc1ccc(NC(=O)Nc2cccc(C(=O)O)c2)cc1,-1.8,-30.6,-80.4,10.5*,0.2,-93.7,7.2,9.3*
COCC(=O)N1CC2(C1)[C@H](c1ccc(-c3cccc(F)c3)cc1)[C@@H](CO)N2C(=O)C1CC1,-1.7,.,.,.,0.0,.,.,.
Nc1c(C(=O)C2CC2)sc2nc3c(cc12)CCC3,-6.5,8.1,.,8.5*,0.2,117.3*,13.1*,9.7*
CC(C)NC(=O)NCC[C@H]1CC[C@H](NC(=O)CN(C)C)[C@@H](CO)O1,1.8,.,-1.6,.,-0.2,.,.,.
Cc1ccccc1C(=O)N1CCN(c2ccc(NC(=O)c3ccc([N+](=O)[O-])o3)cc2)CC1,-18.7,-3.7,-53.7,12.8*,-0.3,-81.3,-4.4,3.2

# Screening data: PubChem BioAssay, several laboratories
